The record followed here is PubChem BioAssay (NCATS).

SMILES strings stand for the structures. Results with a measured potency or affinity are listed apart. Activity calls are given as the source filed them. The rule behind the calls is not given here.
Throughout, for efficacy: 0% is about no effect.

For the first test the following is noted: Ebola virus entry assay, green fluorescence channel.
In the case of `CCOC(=O)Oc1ccc(CCNC(=O)[C@H](CCSC)NC(C)=O)cc1OC(=O)OCC`, the efficacy was -12.4% (inactive).
Same read-out and setting: the result for `OCCc1ccccc1` reads 36.8% (inactive); that for `O=C(NCN1CCOCC1)c1cnccn1`, 22.2% (inactive); that for `Nc1nc(N)nc(-c2cc(Cl)ccc2Cl)n1`, -23.5% (inactive).
The same measure, in the same setting: the result for `CCCNC(C)C(=O)Nc1c(C)csc1C(=O)OC` (stereo not drawn) reads 13% (inactive); that for `CCOc1ccc2nc3cc(N)ccc3c(N)c2c1`, 18.4% (inactive); that for `CC(C)(Oc1ccc(Cl)cc1)C(=O)O`, -14.9% (inactive).
The same measure, in the same setting: the result for `CC(C)=CCC1C(=O)N(c2ccccc2)N(c2ccccc2)C1=O` reads -18% (inactive).
On to `CC(=O)OCC(=O)[C@H]1CC[C@H]2[C@@H]3CCC4=CC(=O)CC[C@]4(C)[C@H]3CC[C@]12C`, for which the efficacy was -27% (inactive).
The same measure, in the same setting: the same measure for `CCn1cc(C(=O)O)c(=O)c2cnc(N3CCNCC3)nc21`: -36.7% (inactive).
Same read-out and setting: the result for `CN1C(C)(C)CCCC1(C)C` reads 14.2% (inactive); that for `O=C(O)CCCC[P+](c1ccccc1)(c1ccccc1)c1ccccc1`, 19.9% (inactive).
In the case of `O=C(Cn1ccnc1[N+](=O)[O-])NCc1ccccc1`, the efficacy is -10.1% (inactive).
Same read-out and setting: the same measure for `COC(=O)c1cc(Cl)ccc1NS(=O)(=O)C(F)(F)F`: -9.07% (inactive); for `CC1(C)O[C@@H]2C[C@H]3[C@@H]4CCC5=CC(=O)C=C[C@]5(C)[C@@]4(F)[C@@H](O)C[C@]3(C)[C@]2(C(=O)CO)O1`: 24.4% (inactive); for `CCn1ccc(NS(=O)(=O)c2ccc(N)cc2)nc1=O`: -11.6% (inactive).
The same measure, in the same setting: the same measure for `CCC(C)(CN(C)C)OC(=O)c1ccccc1` (stereo not drawn): 37.4% (inactive); for `O=C(O)CSCC(=O)NC1CCSC1=O` (stereo not drawn): -14.4% (inactive); for `C[C@]12CC[C@H]3[C@@H](CCC4=CC(=O)CC[C@@H]43)[C@@H]1CC[C@@H]2OC(=O)CCC1CCCCC1`: -18.4% (inactive).
The same measure, in the same setting: the same measure for `NC[C@H]1O[C@H](O[C@H]2[C@H](O[C@@H]3O[C@H](CO)[C@@H](O)[C@H]3O)C(O)[C@H](N)C[C@@H]2N)[C@H](N)[C@@H](O)[C@@H]1O` (stereo partly drawn): -16% (inactive); for `CN(CC1(C)CCCO1)S(=O)(=O)c1ccc(Cl)c(S(N)(=O)=O)c1` (stereo not drawn): -11% (inactive); for `CC(=O)NS(=O)(=O)c1ccc(N)cc1`: 10.9% (inactive).
As for `CN=C(NC#N)Nc1ccc(C2=NNC(=O)CC2C)cc1` (stereo not drawn), the efficacy was -19.1% (inactive).
Same read-out and setting: the result for `O=C(OCc1ccccc1)c1ccccc1` reads -23.2% (inactive).
As to `C=CCc1ccc(O)c(OC)c1`, the efficacy is 23.7% (inactive).
In the case of `CC(C)(Sc1cc(C(C)(C)C)c(O)c(C(C)(C)C)c1)Sc1cc(C(C)(C)C)c(O)c(C(C)(C)C)c1`, the efficacy is -17.7% (inactive).
On the same count and under the same terms, the result for `CCN(CC)CCNC(=O)COc1ccc(OC)cc1` reads 11.4% (inactive); that for `CC(=O)[C@@]1(O)CC[C@H]2[C@@H]3C[C@H](C)C4=CC(=O)C=C[C@]4(C)[C@@]3(F)[C@@H](O)C[C@@]21C`, -18.9% (inactive); that for `Cc1onc(-c2ccccc2)c1-c1ccc(S(N)(=O)=O)cc1`, 21% (inactive).
On the same count and under the same terms, the same measure for `NC(=O)NS(=O)(=O)c1ccc(Cl)cc1`: -22.2% (inactive); for `O=C(CS(=O)Cc1ccco1)NC/C=C\COc1cc(CN2CCCCC2)ccn1` (stereo not drawn): 29.8% (inactive).
On the same count and under the same terms, the result for `CCCCCCCCCCCCCCCCN` reads -37.3% (inactive).
On to `CC1(C)O[C@H]2CC(=O)OC[C@]23[C@H]2CC[C@@]4(C)[C@H](c5ccoc5)OC(=O)[C@H]5O[C@]54[C@]2(C)C(=O)C[C@@H]13`, for which the efficacy is -20.6% (inactive).
Same read-out and setting: the result for `CCCCOC(=O)CC(CC(=O)OCCCC)(OC(C)=O)C(=O)OCCCC` reads 21.9% (inactive); that for `C#C[C@]1(O)CC[C@H]2[C@@H]3CCC4=CC(=O)CC[C@@H]4[C@H]3CC[C@@]21CC`, 10.4% (inactive).
Same read-out and setting: the same measure for `CC(=O)Oc1cccc2c1C(=O)c1c(OC(C)=O)cc(C(=O)O)cc1C2=O`: -17.1% (inactive).
Still for that read-out and setting: the result for `Cc1cc(O)cc2c1O[C@](C)(CCC[C@H](C)CCC[C@H](C)CCCC(C)C)CC2` reads -22.5% (inactive); that for `CCC(C)C(C)(COC(N)=O)COC(N)=O` (stereo not drawn), 12.3% (inactive).
As for `Cc1cc(C)c(NC(=O)CN(CC(=O)O)CC(=O)O)c(C)c1Br`, the efficacy is 7.04% (inactive).

For another test the following is noted: Ebola virus entry assay, green channel fluorescence.
`CCOC(=O)Oc1ccc(CCNC(=O)[C@H](CCSC)NC(C)=O)cc1OC(=O)OCC`: the compound was called inactive.
Turning to `OCCc1ccccc1`, the outcome was inactive.
For `O=C(NCN1CCOCC1)c1cnccn1`, the outcome was inactive.
Same read-out and setting: the same measure for `Nc1nc(N)nc(-c2cc(Cl)ccc2Cl)n1`: “inactive”; for `CCCNC(C)C(=O)Nc1c(C)csc1C(=O)OC` (stereo not drawn): “inactive”; for `CCOc1ccc2nc3cc(N)ccc3c(N)c2c1`: “inactive”.
The same measure, in the same setting: the result for `CC(C)(Oc1ccc(Cl)cc1)C(=O)O` reads “inactive”; that for `CC(C)=CCC1C(=O)N(c2ccccc2)N(c2ccccc2)C1=O`, “inactive”.
Still for that read-out and setting: the same measure for `CC(=O)OCC(=O)[C@H]1CC[C@H]2[C@@H]3CCC4=CC(=O)CC[C@]4(C)[C@H]3CC[C@]12C`: “inactive”; for `CCn1cc(C(=O)O)c(=O)c2cnc(N3CCNCC3)nc21`: “inactive”.
For the compound `CN1C(C)(C)CCCC1(C)C`, the outcome was inactive.
Same read-out and setting: the same measure for `O=C(O)CCCC[P+](c1ccccc1)(c1ccccc1)c1ccccc1`: “inactive”; for `O=C(Cn1ccnc1[N+](=O)[O-])NCc1ccccc1`: “inactive”.
As to `COC(=O)c1cc(Cl)ccc1NS(=O)(=O)C(F)(F)F`, the call was inactive.
Still for that read-out and setting: the result for `CC1(C)O[C@@H]2C[C@H]3[C@@H]4CCC5=CC(=O)C=C[C@]5(C)[C@@]4(F)[C@@H](O)C[C@]3(C)[C@]2(C(=O)CO)O1` reads “inactive”; that for `CCn1ccc(NS(=O)(=O)c2ccc(N)cc2)nc1=O`, “inactive”; that for `CCC(C)(CN(C)C)OC(=O)c1ccccc1` (stereo not drawn), “inactive”.
On the same count and under the same terms, the result for `O=C(O)CSCC(=O)NC1CCSC1=O` (stereo not drawn) reads “inactive”; that for `C[C@]12CC[C@H]3[C@@H](CCC4=CC(=O)CC[C@@H]43)[C@@H]1CC[C@@H]2OC(=O)CCC1CCCCC1`, “inactive”; that for `NC[C@H]1O[C@H](O[C@H]2[C@H](O[C@@H]3O[C@H](CO)[C@@H](O)[C@H]3O)C(O)[C@H](N)C[C@@H]2N)[C@H](N)[C@@H](O)[C@@H]1O` (stereo partly drawn), “inactive”.
On the same count and under the same terms, the result for `CN(CC1(C)CCCO1)S(=O)(=O)c1ccc(Cl)c(S(N)(=O)=O)c1` (stereo not drawn) reads “inactive”.
`CC(=O)NS(=O)(=O)c1ccc(N)cc1`: the result was inactive.
On the same count and under the same terms, the same measure for `CN=C(NC#N)Nc1ccc(C2=NNC(=O)CC2C)cc1` (stereo not drawn): “inactive”.
The same measure, in the same setting: the result for `O=C(OCc1ccccc1)c1ccccc1` reads “inactive”; that for `C=CCc1ccc(O)c(OC)c1`, “inactive”; that for `CC(C)(Sc1cc(C(C)(C)C)c(O)c(C(C)(C)C)c1)Sc1cc(C(C)(C)C)c(O)c(C(C)(C)C)c1`, “inactive”.
The same measure, in the same setting: the same measure for `CCN(CC)CCNC(=O)COc1ccc(OC)cc1`: “inactive”; for `CC(=O)[C@@]1(O)CC[C@H]2[C@@H]3C[C@H](C)C4=CC(=O)C=C[C@]4(C)[C@@]3(F)[C@@H](O)C[C@@]21C`: “inactive”.
As for `Cc1onc(-c2ccccc2)c1-c1ccc(S(N)(=O)=O)cc1`, the compound was called inactive.
For `NC(=O)NS(=O)(=O)c1ccc(Cl)cc1`, the outcome was inactive.
On the same count and under the same terms, the result for `O=C(CS(=O)Cc1ccco1)NC/C=C\COc1cc(CN2CCCCC2)ccn1` (stereo not drawn) reads “inactive”.
For `CCCCCCCCCCCCCCCCN`, the call was inactive.
The same measure, in the same setting: the result for `CC1(C)O[C@H]2CC(=O)OC[C@]23[C@H]2CC[C@@]4(C)[C@H](c5ccoc5)OC(=O)[C@H]5O[C@]54[C@]2(C)C(=O)C[C@@H]13` reads “inactive”; that for `CCCCOC(=O)CC(CC(=O)OCCCC)(OC(C)=O)C(=O)OCCCC`, “inactive”.
On the same count and under the same terms, the result for `C#C[C@]1(O)CC[C@H]2[C@@H]3CCC4=CC(=O)CC[C@@H]4[C@H]3CC[C@@]21CC` reads “inactive”; that for `CC(=O)Oc1cccc2c1C(=O)c1c(OC(C)=O)cc(C(=O)O)cc1C2=O`, “inactive”.
The same measure, in the same setting: the same measure for `Cc1cc(O)cc2c1O[C@](C)(CCC[C@H](C)CCC[C@H](C)CCCC(C)C)CC2`: “inactive”.
Take `CCC(C)C(C)(COC(N)=O)COC(N)=O` (stereo not drawn): the compound was called inactive.
`Cc1cc(C)c(NC(=O)CN(CC(=O)O)CC(=O)O)c(C)c1Br`: the compound was called inactive.
